# An excerpt weighted towards active compounds, which were near 3.1% of everything screened.
# Tb PFK inh: inhibitors of T. brucei phosphofructokinase | O15648 | Potency, µM (titrated, usually from 57.5 µM), for inactives: at the highest dose activity, negative = inhibition, actives largely listed as inhibitors | AID 485367 | hit rate 0.17% among 330,000 | T. brucei PFK, ADP-Glo luminescence;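 also: 0% = uninhibited 1x PFK enzyme wells and -100% = no-enzyme wells; nearly all actives have a fitted effect of over 60% in size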
# Target sequence (O15648 whole entry, looked up): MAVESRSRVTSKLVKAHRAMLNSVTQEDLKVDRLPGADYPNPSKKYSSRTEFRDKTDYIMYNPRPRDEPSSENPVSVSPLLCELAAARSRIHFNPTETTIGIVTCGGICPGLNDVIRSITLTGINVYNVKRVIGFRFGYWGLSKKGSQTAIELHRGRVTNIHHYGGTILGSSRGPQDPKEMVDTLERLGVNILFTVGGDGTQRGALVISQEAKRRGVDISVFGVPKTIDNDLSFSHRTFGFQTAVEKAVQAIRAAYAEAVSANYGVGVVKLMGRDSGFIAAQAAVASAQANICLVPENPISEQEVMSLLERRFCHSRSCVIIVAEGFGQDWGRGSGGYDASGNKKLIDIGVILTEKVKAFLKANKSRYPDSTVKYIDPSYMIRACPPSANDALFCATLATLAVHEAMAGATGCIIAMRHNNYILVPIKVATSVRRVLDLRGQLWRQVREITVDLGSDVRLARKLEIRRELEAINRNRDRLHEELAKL
#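 Compounds were pin-transferred as a titration series up to 57 uM into substrate buffer (0.5 mM F6P, 0.1 mM ATP, pH 8.0), then 1.25 nM PFK was added and reactions ran 45 min before ADP-Glo detection.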
# TDP1 block: TDP1 (human) enzyme inhibition | recombinant TDP1, AlphaScreen DNA substrate cleavage | hit rate 0.28% among 350,000 | Q9NUW8 | AID 485290 | Potency, µM (highest dose often 130 µM), for the others: at the highest dose activity change, negative = inhibition, most hits filed as inhibitors; also: % is scaled to controls: 0 for no effect and ±100 for the full control effect; nearly all actives have a fitted effect of over 40% in size
#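 Enzyme-compound mixtures sat 15 min at room temperature, followed by a 5 min reaction with 15 nM final substrate and 10 min with AlphaScreen beads. Recombinant human Tdp1 was used at 1 nM final.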
# Pin1 inhibitor: blocks the human prolyl isomerase Pin1 | Pin1 FP peptide displacement, HiFluor488, 10 min | Potency, µM (highest dose often 115 µM), for the others: at the highest dose activity, negative = inhibition, most hits filed as inhibitors | AID 504891 | Q13526 | hit rate 0.009% among 390,000; active = well fitted inhibition curve with a large enough effect in the polarisation, with a control signal flat, not every such curve was filed as active; inconclusive = small, poorly fitted or top-dose-only effect, or effect the other way, or a change in a side signal; inactive = no such curve, though single readings can be large or run the other way; the % refers to the polarisation; also: % is scaled to controls: 0 for no effect and ±100 for the full control effect
# Target sequence (Q13526 whole entry, looked up): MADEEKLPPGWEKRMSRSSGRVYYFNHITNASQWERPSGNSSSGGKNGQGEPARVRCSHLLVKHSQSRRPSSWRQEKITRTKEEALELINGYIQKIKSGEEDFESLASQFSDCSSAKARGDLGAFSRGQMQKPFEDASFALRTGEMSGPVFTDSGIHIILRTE
# PLK1 PBD block: blocks phosphopeptide binding to human PLK1 polo-box domain | Plk1 PBD binding of FITC phosphopeptide, fluorescence polarization | Potency, µM, for the others: max response, negative = inhibition, usual class: inhibitors | hit rate 2.8% among 360,000 | AID 720504; also: series mostly up to about 57 µM; % is scaled to controls: 0 for no effect and ±100 for the full control effect; nearly all actives have a fitted effect of over 65% in size
# VDR inh: inhibitors of human vitamin D receptor; P11473; VDR-SRC2-3 peptide fluorescence polarization, 2 h; Potency, µM, for inactives: max response, negative = inhibition, hits mostly inhibitors; hit rate 0.93% among 400,000; also: % is scaled to controls: 0 for no effect and ±100 for the full control effect
#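 After 23 nl compound addition and a short centrifugation, plates sat for 2 hours at ambient temperature; polarization of fluorescence then indicated loss of VDR binding to peptide SRC2-3.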
# S-ASM inh: human S-ASM enzyme inhibition | placental ASM, HMU-PC fluorogenic substrate, 60 min | Potency, µM (series often up to 57.5 µM), inactives show at the top dose activity change, negative = inhibition, actives largely listed as inhibitors | hit rate 0.006% among 340,000
#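 qHTS format. ASM enzyme prepared from human placenta hydrolyses the fluorogenic substrate HMU-PC0 (9 uM final) over 60 min at 37 °C after a 10 min compound preincubation.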
# Numbers without * were called inactive; ? = inconclusive; / = no result given; ! = repeats disagree; [ ] = another dose, or the depositor's remark. Unless noted, calls follow the shape of the dose curve; as a rule, active = well fitted curve in the direction sought with a large enough effect; inconclusive = small, poorly fitted or top-dose-only effect, or another doubt; inactive = no such curve, though single readings can be large; an effect the other way counts as inactive or inconclusive. Potency is read from the fitted curve at half-maximal effect.
SMILES,Tb PFK inh,TDP1 block,Pin1 inhibitor,PLK1 PBD block,VDR inh,S-ASM inh
CCC1OC2(C)C(O)C(/C=C/C=C/C=C/c3oc(=O)cc(OC)c3C)OC1(C)C2OC(C)=O (centres undefined),/,13%,/,/,1%,/
COc1ccc(Br)cc1C1SCC(=O)Nc2c1c(C)nn2-c1ccccc1C (centres undefined),/,9%,0%,/,-9%,/
C=CCN1C(=O)NC(=O)/C(=C/c2cnc(SC)nc2)C1=O,2%,-5%,4%,11µM*,28µM*,4%
Oc1cc2c(cc1O)[C@H]1c3ccccc3CN[C@@H]1CC2,2.4µM*,0%,/,/,/,/
CCc1ccc(N2C(=O)NC(=O)/C(=C/c3cccn3CCOc3ccc(C(C)CC)cc3)C2=O)cc1 (centres undefined),-1%,0%,?,-11%,-8%,3%
COc1ccc(NC(=O)CSc2oc(-c3cccs3)nc2S(=O)(=O)c2ccccc2)c(OC)c1,/,6%,34%,/,-6%,/
CNC(=S)S,/,13%,/,/,?,/
CC(C)C1C(=O)N2CCCC2[C@]2(O)O[C@@](NC(=O)[C@@H]3C=C4c5cccc6[nH]cc(c56)C[C@H]4N(C)C3)(C(C)C)C(=O)N12 (some centres undefined),/,10%[56.1 µM],/,/,/,/
Cc1cc(=O)oc2c1c(C)nn2-c1nn[nH]n1,-1%,-14%,-8%,11µM*,?,3%
COc1ccc(CN2C(=O)NC(=O)/C(=C\c3cc(OC)c(OC)c(OC)c3)C2=O)cc1,-9%,5%,9%,8.4µM*,50µM*,2%
CC(C)(C)c1cc([N+](=O)[O-])cc(C(C)(C)C)c1O,-14%,3%,-5%,27µM*,-29%,-12%
Cc1cccc(N2C(=O)/C(=C/N3CCN(C(=O)c4ccco4)CC3)C(=O)NC2=S)c1,0%,1%,?,?,16%,2%
COc1ccc(/C=C2/C(=O)NC(=O)N(C3CCCCC3)C2=O)cc1CSc1ccccn1,3%,2%,/,/,/,/
O=C1NC(=S)NC(=O)C1=Cc1ccc2c(c1)CCN2CCCCl,-15%,/,/,2.7µM*,?,-2%
Ic1c(C2=CCCCC2)[se]c2ccccc12,/,2%,/,/,-13%,/
OC[C@@H]1CCCN2CCCC[C@@H]12,/,9%[56.1 µM],/,/,/,/
COc1cc(OC)c(OC)cc1/C=C1/C(=O)NC(=O)N(Cc2ccccc2)C1=O,7%,-5%,28%,?,-5%,7%
CCN(CC)c1ccccc1,5%,0%,-21%,-1%,-15%,2%
COc1cc(OC)c(OC)cc1/C=C1\C(=O)NC(=O)N(Cc2ccccc2)C1=O,-3%,-11%,21%,2.7µM*,-14%,1%
Cc1cc(=O)oc2c3c(cc(OCC(=O)N4CCC[C@H]4C(=O)O)c12)OC(C)(C)CC3,2%,/,5%,3%,-16%,107%
COc1ccc(/C=C2\C(=O)NC(=O)N(Cc3ccccc3)C2=O)c(OC)c1OC,-6%,5%,9%,12µM*,?,1%
c1ccc(NNc2ccccc2)cc1,/,17%,/,/,/,/
CC(C)CC1C(C#N)=C(N)Oc2c1c(=O)oc1ccccc21 (centres undefined),1%,0%,4%,12µM*,?,-11%
CCN1CC2(OC(=O)c3ccccc3NC(C)=O)CCC(OC)[C@]34C1[C@H](CC23)[C@@]1(O)C[C@H](OC)[C@H]2CC4C1(O)[C@H]2OC (some centres undefined),/,8%,/,/,0%,/
CCOP(=S)(OCC)Oc1cc(C)oc(=O)c1,-18%,-3%,6%,30µM*,79µM*,3%
SMILES,Tb PFK inh,TDP1 block,Pin1 inhibitor,PLK1 PBD block,VDR inh,S-ASM inh
Clc1ccc(C(Cl)(Cl)Cl)cc1Cl,/,0%,/,/,/,/
CC(CCC(=O)O)C1CCC2C3C(=O)C[C@@H]4CC(=O)CC[C@@]4(C)C3CC(=O)[C@]12C (some centres undefined),/,15%,/,/,5%,/
Cc1cc(C)n(-c2ccc(NN=C(C#N)C#N)cc2)n1,-3%,13%,1%,-16%,28µM*,-13%
CCOP(=S)(OCC)Oc1cc(C)oc(=O)c1Cl,-19%,-3%,5%,4.7µM*,28µM*,-1%
S=C(S)N1CCCC1,0%,3%[56.1 µM],-8%,?,20µM*!,0%
N#CC(C#N)=Cc1ccc(O)cc1,/,7%,/,/,50µM*,/
Cc1nc(N)sc1CCN,/,15%,/,/,?,/
COc1cc(C(=O)NCCSc2c(-c3ccccc3)[nH]c3ccccc23)cc(OC)c1OC,/,9%,36%,/,5%,/
N#CC(C#N)=Cc1cc(O)c(O)c(O)c1,/,16%[56.1 µM],/,/,22µM*,/
N#CC1=C(N)Oc2c(c(=O)oc3ccccc23)C1c1ccncc1 (centres undefined),0%,2%,?,-2%,-4%,1%
Cc1cccc(C)c1[N+](=O)[O-],/,19%,/,/,/,/
CCN(CC)c1ccc(/C=C/[N+](=O)[O-])cc1,-10%,8%,?,0%,18µM*,?
c1ccc(N2CCCC3(CCNCC3)C2)nc1,/,/,/,/,50µM*,/
CC(C)CN1CC2(CCN(C(=O)Oc3ccccc3)CC2)C1,/,/,/,/,1%,/
c1cncc([C@@H]2CCCCN2)c1,/,7%,/,/,6%,/
O=C(COc1ccccc1/C=C1/NC(=O)NC1=O)Nc1ccccc1,-7%,8%,-13%,3.4µM*,?,10%
COC(=O)C(O)(c1c(C)[nH]n(-c2ccccc2)c1=O)C(F)(F)F (centres undefined),2%,8%,0%,24µM*,?,0%
CN1CCN(P(=O)(c2ccccc2)c2nc3ccccc3s2)CC1 (centres undefined),0%,0%,1%,?,-9%,0%
NC1C=CC=C(C(=O)O)C1 (centres undefined),/,4µM*!,-1%,-6%,-12%,-4%
NC(=O)CI,/,/,/,/,79µM*,/
CN1C(=O)N(C)C(=O)C2(Cc3c(nc4ccccn4c3=O)N3CCc4ccccc4C32)C1=O (centres undefined),0%,2%,-2%,17µM*,-10%,1%
Cc1cccc(OCCn2c(=O)oc3ccc(C)cc32)c1,2%,-3%,?,-9%,6%,-12%
COc1ccc(C=C2C(=O)N(C)C(=O)N(C)C2=O)cc1CSc1ccccn1,0%,-4%,1%,6µM*,79µM*,3%
Cc1cc(I)ccc1Nc1c(C(=O)NOCC2CC2)cc(F)c(F)c1F,/,16%,/,/,-28%,/
O=C(CCN1CCN(CCO)CC1)N1c2ccccc2Sc2ccc(C(F)(F)F)cc21,-1%,8%,-4%,27µM*,?,6%
CCCCCCCC(=O)Cl,/,9%,/,/,/,/
O=C(Cc1cccc(C(F)(F)F)c1)N1CCN(CC(=O)N2CCCC2)CC1,-10%,2%,-3%,-8%,-4%,-1%
COc1ccc(CN2C(=O)CC(=O)NC2=S)cc1,-18%,-1%,28%,-17%,14%,8%
CN=C=S,/,3%,/,/,/,/
Cc1cc(OCc2nn[nH]n2)c2c3c(c(=O)oc2c1)CCC3,5%,6%,0%,-1%,3%,8%
